Experimental findings from PubChem BioAssay (NCATS) are described below.

Inconclusive results are not listed. Active and inactive are the calls of the source. Unless noted, calls follow the shape of the dose curve; as a rule, active = well fitted curve in the direction sought with a large enough effect; inconclusive = small, poorly fitted or top-dose-only effect, or another doubt; inactive = no such curve, though single readings can be large; an effect the other way counts as inactive or inconclusive.

The test system of one assay is CP256. The experiment in a line: qHTS profiling for inhibitors of Plasmodium falciparum proliferation (AID 504749).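 Also: 0% = DMSO vehicle and full inhibition = artemisinin control; nearly all actives have a fitted effect of over 60% in size.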 To be noted: P. falciparum in erythrocytes, SYBR Green DNA, 72 h; series mostly up to 12.8 µM. In short, it runs like this: (§1)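 SYBR Green fluorescence of parasite DNA, read after lysis and overnight dark incubation, measured growth over 72 h in erythrocyte culture at 0.3% parasitemia and 2.5% hematocrit. Data normalised to DMSO and 0.29 uM artemisinin, with plate-drift correction.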
For orientation: qHTS replaces the single test concentration by a dilution series.

Another assay concerns CP260. Described as above. To be noted: P. falciparum in erythrocytes, SYBR Green DNA, 72 h; series mostly up to 12.8 µM. An outline of the steps:
as §1

The next assay deals with CP262. Described as above. The conditions noted are these: P. falciparum in erythrocytes, SYBR Green DNA, 72 h; series mostly up to 12.8 µM. An outline of the steps: as §1
For a further assay, the system named is CP265. The assay is described as above. The conditions noted are these: P. falciparum in erythrocytes, SYBR Green DNA, 72 h; series mostly up to 12.8 µM. In short, it runs like this: as §1
The test system of a further assay is CP266. The assay is described as above. To be noted: P. falciparum in erythrocytes, SYBR Green DNA, 72 h; series mostly up to 12.8 µM. In short, it runs like this:
as §1

A further assay has as its system CP268. The description is as above. The conditions noted are these: P. falciparum in erythrocytes, SYBR Green DNA, 72 h; series mostly up to 12.8 µM. An outline of the steps:
as §1

The test system of a further assay is CP269. The assay is described as above. The conditions noted are these: P. falciparum in erythrocytes, SYBR Green DNA, 72 h; series mostly up to 12.8 µM. An outline of the steps: as §1
A further assay concerns CP286. The description is as above. The conditions noted are these: P. falciparum in erythrocytes, SYBR Green DNA, 72 h; series mostly up to 12.8 µM. An outline of the steps: as §1
The test system of a further assay is CP291. Described as above. The conditions noted are these: P. falciparum in erythrocytes, SYBR Green DNA, 72 h; series mostly up to 12.8 µM. An outline of the steps: as §1
A further assay concerns CP297. Described as above. The conditions noted are these: P. falciparum in erythrocytes, SYBR Green DNA, 72 h; series mostly up to 12.8 µM. An outline of the steps: as §1
Another assay concerns CP305. Described as above. To be noted: P. falciparum in erythrocytes, SYBR Green DNA, 72 h; series mostly up to 12.8 µM. An outline of the steps: as §1
A further assay relates to CP315. The assay is described as above. The conditions noted are these: P. falciparum in erythrocytes, SYBR Green DNA, 72 h; series mostly up to 12.8 µM. In short, it runs like this: as §1
The next assay deals with CP325. The description is as above. The conditions noted are these: P. falciparum in erythrocytes, SYBR Green DNA, 72 h; series mostly up to 12.8 µM. In short, it runs like this: as §1
The subject of the next assay is CP329. The assay is described as above. To be noted: P. falciparum in erythrocytes, SYBR Green DNA, 72 h; series mostly up to 12.8 µM. An outline of the steps:
as §1

A further assay deals with CP335. Described as above. The conditions noted are these: P. falciparum in erythrocytes, SYBR Green DNA, 72 h; series mostly up to 12.8 µM. In short, it runs like this:
as §1

The next assay relates to DFO2036. The description is as above. To be noted: P. falciparum in erythrocytes, SYBR Green DNA, 72 h; series mostly up to 12.8 µM. An outline of the steps:
as §1

In a further assay the test system is DIV17. Described as above. To be noted: P. falciparum in erythrocytes, SYBR Green DNA, 72 h; series mostly up to 12.8 µM. An outline of the steps: as §1
For the next assay, the system named is DIV30. The description is as above. The conditions noted are these: P. falciparum in erythrocytes, SYBR Green DNA, 72 h; series mostly up to 12.8 µM. An outline of the steps: as §1
A further assay deals with Dd2. The assay is described as above. The conditions noted are these: P. falciparum in erythrocytes, SYBR Green DNA, 72 h; series mostly up to 12.8 µM. In short, it runs like this: as §1
A further assay deals with ECU. The description is as above. The conditions noted are these: P. falciparum in erythrocytes, SYBR Green DNA, 72 h; series mostly up to 12.8 µM. In short, it runs like this:
as §1

In another assay the test system is FAB9. Described as above. To be noted: P. falciparum in erythrocytes, SYBR Green DNA, 72 h; series mostly up to 12.8 µM. In short, it runs like this:
as §1

The subject of a further assay is GB4. Described as above. To be noted: P. falciparum in erythrocytes, SYBR Green DNA, 72 h; series mostly up to 12.8 µM. An outline of the steps: as §1
The next assay deals with HB3. The assay is described as above. The conditions noted are these: P. falciparum in erythrocytes, SYBR Green DNA, 72 h; series mostly up to 12.8 µM. An outline of the steps: as §1
Another assay has as its system ICS. The assay is described as above. To be noted: P. falciparum in erythrocytes, SYBR Green DNA, 72 h; series mostly up to 12.8 µM. In short, it runs like this:
as §1

A further assay relates to JCK. The assay is described as above. The conditions noted are these: P. falciparum in erythrocytes, SYBR Green DNA, 72 h; series mostly up to 12.8 µM. In short, it runs like this: as §1
A further assay relates to N140. The assay is described as above. To be noted: P. falciparum in erythrocytes, SYBR Green DNA, 72 h; series mostly up to 12.8 µM. An outline of the steps: as §1
The subject of a further assay is P93_24. The description is as above. To be noted: P. falciparum in erythrocytes, SYBR Green DNA, 72 h; series mostly up to 12.8 µM. In short, it runs like this:
as §1

The subject of a further assay is P94_40. The description is as above. To be noted: P. falciparum in erythrocytes, SYBR Green DNA, 72 h; series mostly up to 12.8 µM. An outline of the steps:
as §1

In a further assay the test system is PAD. The assay is described as above. To be noted: P. falciparum in erythrocytes, SYBR Green DNA, 72 h; series mostly up to 12.8 µM. In short, it runs like this: as §1
In a further assay the test system is PC15. The description is as above. The conditions noted are these: P. falciparum in erythrocytes, SYBR Green DNA, 72 h; series mostly up to 12.8 µM. An outline of the steps:
as §1

A further assay has as its system PC26. Described as above. To be noted: P. falciparum in erythrocytes, SYBR Green DNA, 72 h; series mostly up to 12.8 µM. In short, it runs like this:
as §1

For a further assay, the system named is PC49. The description is as above. To be noted: P. falciparum in erythrocytes, SYBR Green DNA, 72 h; series mostly up to 12.8 µM. An outline of the steps: as §1
A further assay relates to SC27B. The assay is described as above. The conditions noted are these: P. falciparum in erythrocytes, SYBR Green DNA, 72 h; series mostly up to 12.8 µM. In short, it runs like this: as §1
The next assay concerns TAB109. The assay is described as above. The conditions noted are these: P. falciparum in erythrocytes, SYBR Green DNA, 72 h; series mostly up to 12.8 µM. An outline of the steps:
as §1

Another assay has as its system TAB113. The description is as above. The conditions noted are these: P. falciparum in erythrocytes, SYBR Green DNA, 72 h; series mostly up to 12.8 µM. An outline of the steps: as §1
The test system of another assay is TAB165. The assay is described as above. To be noted: P. falciparum in erythrocytes, SYBR Green DNA, 72 h; series mostly up to 12.8 µM. In short, it runs like this: as §1
The next assay deals with W2. The description is as above. The conditions noted are these: P. falciparum in erythrocytes, SYBR Green DNA, 72 h; series mostly up to 12.8 µM. An outline of the steps:
as §1

Assay [1] concerns the target N-terminal Xaa-Pro-Lys N-methyltransferase 1 (Homo sapiens) (UniProt Q9BV86). The assay is described as follows: Confirmatory qHTS for Inhibitors of N-terminal methyltransferase 1 (NTMT1): MTaseGlo Assay (AID 1645874). Also: nearly all actives have a fitted effect of over 65% in size. Also: potency is read from the fitted curve at half-maximal effect. An outline of the steps:
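Room-temperature NTMT1 reaction, 30 min, with 100 uM SAM and 1 uM SPKRIA substrate; enzyme 125 nM. Read-out: MTase-Glo luminescence, normalized to no-enzyme and DMSO controls.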

Assay [2] in a line: Primary qHTS for inhibitors of nuclear receptor binding SET domain protein 2 (NSD2) in an isogenic RCH-ACV NSD2 p.E1099K mutant (9B) (AID 1645876). Also: potency is read from the fitted curve at half-maximal effect; nearly all actives have a fitted effect of over 70% in size.
The nature of assay [3]: Primary qHTS for inhibitors of nuclear receptor binding SET domain protein 2 (NSD2) in an RCH-ACV wild type WT cells (2C) (AID 1645877). Also: potency is read from the fitted curve at half-maximal effect; nearly all actives have a fitted effect of over 70% in size.
For assay [4], the target named is Glutathione peroxidase 1 (Homo sapiens) (UniProt P07203). The assay is described as follows: Primary qHTS Assay for Inhibitors of Recombinant Selenoprotein Glutathione Peroxidase 1 (GPX1) (AID 1845191). Also: nearly all actives have a fitted effect of over 65% in size. An outline of the steps: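 NADPH consumption tracked by fluorescence at 340/450 nm between t=0 and t=15 min, room temperature. Final mix: 10 nM GPX1, 100 nM glutathione reductase, 1 mM GSH, 0.5 mM NADPH, 0.5 mM cumene hydroperoxide, 0.01% BSA; 30 min compound–enzyme preincubation.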
Sequence of Glutathione peroxidase 1 (Homo sapiens) (P07203 whole entry, looked up): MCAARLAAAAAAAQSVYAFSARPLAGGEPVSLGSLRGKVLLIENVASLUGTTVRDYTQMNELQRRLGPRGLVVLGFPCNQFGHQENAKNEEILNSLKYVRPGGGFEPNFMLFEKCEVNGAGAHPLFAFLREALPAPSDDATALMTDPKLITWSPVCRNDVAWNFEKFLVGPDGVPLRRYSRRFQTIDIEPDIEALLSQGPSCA

The target in assay [5] is Phospholipid hydroperoxide glutathione peroxidase GPX4 (Homo sapiens) (UniProt P36969). The assay is described as follows: Primary qHTS Assay for Inhibitors of Recombinant Selenoprotein Glutathione Peroxidase 4 (GPX4) (AID 1845192). Also: % is scaled to controls: 0 for no effect and ±100 for the full control effect; nearly all actives have a fitted effect of over 65% in size. An outline of the steps:
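NADPH consumption followed by fluorescence at 340/450 nm, t=0 and after 15 min at room temperature. Reaction started with cumene hydroperoxide (0.5 mM final) after 30 min compound–GPX4 preincubation; final 200 nM GPX4, 100 nM GR, 1 mM GSH, 0.5 mM NADPH.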

The nature of assay [6]: qHTS drug screen for cell cycle checkpoint inhibitors in PARPi-resistant BRCA-mutant ovarian cancer cell lines. (AID 1963452; calls by dose curve; also: potency is read from the fitted curve at half-maximal effect). The conditions noted are these: PEO1/OlaR viability, CellTiter-Glo luminescence, 96 h; for Z-AUC: stronger effect = lower value. In short, it runs like this: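 PEO1, PEO4 and PEO1/OlaR ovarian cancer cells, 600 per well, exposed 96 h at 37C to a dilution series. Viability read by CellTiter-Glo luminescence, normalized to DMSO and empty wells; activity summarized as Z-AUC.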

Sequence of N-terminal Xaa-Pro-Lys N-methyltransferase 1 (Homo sapiens) (Q9BV86 whole entry, looked up): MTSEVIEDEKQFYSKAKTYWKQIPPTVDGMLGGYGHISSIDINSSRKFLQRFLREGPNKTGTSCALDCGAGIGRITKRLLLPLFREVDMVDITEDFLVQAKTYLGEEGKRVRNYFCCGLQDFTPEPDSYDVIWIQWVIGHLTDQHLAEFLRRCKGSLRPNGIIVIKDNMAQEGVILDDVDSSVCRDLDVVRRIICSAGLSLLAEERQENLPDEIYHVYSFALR
Sequence of Phospholipid hydroperoxide glutathione peroxidase GPX4 (Homo sapiens) (P36969 whole entry, looked up): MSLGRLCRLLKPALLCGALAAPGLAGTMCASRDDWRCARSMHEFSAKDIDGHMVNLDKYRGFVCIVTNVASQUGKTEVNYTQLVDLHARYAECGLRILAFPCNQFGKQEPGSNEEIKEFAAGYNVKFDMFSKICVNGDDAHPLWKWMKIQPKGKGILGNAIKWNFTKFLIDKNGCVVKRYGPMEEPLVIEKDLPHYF

As for `Nc1nc(NC2CC2)c2ncn([C@H]3C=C[C@@H](CO)C3)c2n1`, the Potency result with CP256, with CP260, in the assay on CP262, in the assay with CP265, in the assay with CP266 and in the assay on CP268 was “inactive” in each case. Moreover, the Potency result in the assay with CP269, in the assay on CP286, with CP291, in the assay on CP297, in the assay on CP305 and in the assay with CP315 was “inactive” each time. The Potency entry in the assay with CP325, with CP329, in the assay with CP335, in the assay with DFO2036, in the assay with DIV17 and in the assay on DIV30 was “inactive” in each case. Further, the Potency result in the assay on Dd2, in the assay with ECU, in the assay on FAB9, in the assay with GB4, in the assay on HB3 and with ICS was “inactive” throughout. Also, the Potency result in the assay on JCK, with N140, in the assay with P93_24, in the assay with P94_40, in the assay on PAD and with PC15 was “inactive” in each case. In addition, the Potency entry in the assay on PC26, in the assay on PC49, in the assay with SC27B, in the assay on TAB109, in the assay on TAB113 and in the assay with TAB165 was “inactive” in each case. In addition, the Potency result in the assay with W2 is “inactive”.
Regarding `O=c1c2cc3c(cc2nc2sc(Nc4ccccc4)nn12)OCO3`, in assay [1], the Potency result is “inactive”.
For the compound `Fc1cc(Nc2nc(-c3ccncc3)nc3ccccc23)ccc1N1CCNCC1`, in assay [1], the Potency was 21.8 µM (active).
For the compound `COc1ccccc1C(=O)Nc1onc2c1CCCC2`, the Potency result in assay [1] is “inactive”.
Regarding `C=CC(=O)N1CC[C@@H](Oc2nc(Nc3ccc(N4CCC(N5CCN(C)CC5)CC4)cc3)c(C(N)=O)nc2CC)C1`, the Potency in [1] was 4.15 µM (active); in assay [2], 910 nM (active); in [3] it was 1.62 µM (active); in assay [6] it was 1.69 µM (active). Besides, the Potency result in assay [4] and in assay [5] was “inactive” each time. The Z-AUC in [6] (measured here: PEO1 parental Z-AUC) was -1.18; in [6] (measured here: PEO4 Z-AUC), -1.49.
Take `O=C(Nc1onc2c1CCCC2)c1ccccc1`: in assay [1], the Potency result was “inactive”.
For `COc1cc2nc(N3CCOCC3)nc(NC(C)C)c2cc1OC`, the Potency in [1] is 34.5 µM (active).
